Laboratory results from PubChem BioAssay (Tox21).
Records with an inconclusive call do not appear. Active and inactive are the calls of the source. Unless noted, the call rests on the fitted dose curve; in most records, active means well fitted curve in the direction sought with a large enough effect in the repeat runs; inconclusive means weak or mixed curves; inactive means no such curve, though single readings can be large; an effect the other way counts as inactive or inconclusive.

Experiments:
[1] = qHTS assay to identify aromatase inhibitors - cell viability counter screen (AID 743084);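 further: cells stimulated with testosterone during compound exposure; nearly all actives have a fitted effect of over 55% in size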
[2] = target: Aryl hydrocarbon receptor (Homo sapiens) (UniProt P35869); test: qHTS assay to identify small molecule that activate the aryl hydrocarbon receptor (AhR) signaling pathway (AID 743085);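 further: HG2L7.5c1 human HepG2 liver cells with stably integrated DRE-driven firefly reporter; series mostly up to about 70 µM; nearly all actives have a fitted effect of over 15% in size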
Procedure, shortened: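 HepG2 cells (HG2L7.5c1) stably carrying a firefly luciferase reporter driven by 20 dioxin responsive elements were exposed to compound for 24 h at 37C after a 5 h settling period; luminescence rise (ONE-Glo) indicated activation.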

[3] = qHTS assay to identify small molecule that activate the aryl hydrocarbon receptor (AhR) signaling pathway - cell viability counter screen (AID 743086);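 further: HepG2 liver cells carrying the AhR DRE luciferase reporter; series mostly up to about 70 µM; nearly all actives have a fitted effect of over 45% in size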
Procedure, shortened: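 HepG2-AhR-luc (HG2L7.5c1) cells, 4000/well, treated 24 h at 37 C with compound; viability measured as CellTiter-Fluor fluorescence after 30 min in the same wells as the luciferase read.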

[4] = target: Peroxisome proliferator-activated receptor gamma (Homo sapiens) (UniProt P37231); test: qHTS assay to identify small molecule antagonists of the peroxisome proliferator-activated receptor gamma (PPARg) signaling pathway (AID 743191; calls by dose curve; further: series mostly up to about 63 µM; nearly all actives have a fitted effect of over 30% in size)
Procedure, shortened: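 GeneBLAzer PPARg UAS-bla HEK293H cells, 5 h post-plating, exposed to compounds 17 h at 37C. LiveBLAzer B/G FRET substrate added for 1 h at room temperature; beta-lactamase reporter read by fluorescence intensity.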

[5] = qHTS assay to identify small molecule antagonists of the peroxisome proliferator-activated receptor gamma (PPARg) signaling pathway - cell viability counter screen (AID 743194); further: nearly all actives have a fitted effect of over 55% in size
Procedure, shortened: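 Cytotoxicity counter screen in PPARg-bla HEK293H cells, same wells as reporter assay. Compounds plus 50 nM rosiglitazone (final) for 17 h at 37 C, then viability read by CellTiter-Glo luminescence.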

[6] = qHTS assay for small molecule agonists of the antioxidant response element (ARE) signaling pathway (AID 743202; active means well fitted activation curve with a large enough effect in the signal ratio in the repeat runs, not every such curve was filed as active; the % refers to the signal ratio)
Procedure, shortened: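 ARE-bla HepG2 cells (beta-lactamase reporter under the antioxidant response element), plated 5 hours, then exposed to compounds 16 hours at 37 C. LiveBLAzer B/G FRET substrate added for 2 hours at room temperature; fluorescence intensity read.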

[7] = qHTS assay for small molecule agonists of the antioxidant response element (ARE) signaling pathway - cell viability counter screen (AID 743203; calls by dose curve; further: nearly all actives have a fitted effect of over 55% in size)
Procedure, shortened: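 Seeded at 2,000 cells/well, ARE-bla HepG2 cells were incubated 5 hrs before compound addition. After 16 hrs of treatment at 37C with 5% CO2, CellTiter-Glo reagent was added and luminescence read 30 min later.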

[8] = qHTS assay for small molecule activators of the heat shock response signaling pathway - cell viability counter screen (AID 743209); further: nearly all actives have a fitted effect of over 50% in size
Procedure, shortened: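 First, HSE-bla HeLa cells were seeded at 1500 cells/well and kept overnight at 37 C. Next, compounds were pinned in and incubated 5 h. After the FRET substrate step, CellTiter-Glo was added and luminescence read 30 min later.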

[9] = qHTS assay for small molecule activators of the heat shock response signaling pathway (AID 743210; active means well fitted activation curve with a large enough effect in the signal ratio in the repeat runs, with a control signal flat, not every such curve was filed as active; the % refers to the signal ratio; further: series mostly up to about 63 µM)
Procedure, shortened: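 HSE-bla HeLa cells (beta-lactamase reporter under heat shock response elements), plated overnight, then exposed to compounds 5 h at 37 C; LiveBLAzer B/G FRET substrate added, 2.5 h at room temperature, fluorescence intensity read.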

[10] = qHTS assay to identify small molecule agonists of the peroxisome proliferator-activated receptor delta (PPARd) signaling pathway - cell viability counter screen (AID 743211); further: nearly all actives have a fitted effect of over 55% in size
Procedure, shortened: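 PPARd-bla HEK293H cells (UAS-beta-lactamase reporter) were treated with compounds for 17 h at 37 C. Viability was then read in the same wells by CellTiter-Glo luminescence after 30 min at room temperature.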

[11] = target: Peroxisome proliferator-activated receptor delta (Homo sapiens) (UniProt Q03181); test: qHTS assay to identify small molecule agonists of the peroxisome proliferator-activated receptor delta (PPARd) signaling pathway (AID 743212; calls by dose curve)
Procedure, shortened: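 GeneBLAzer UAS-bla HEK293H cells carrying a PPARδ construct were exposed to compounds at 37 °C. Beta-lactamase activity was read by FRET fluorescence after 2 h at room temperature with LiveBLAzer B/G substrate.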

[12] = qHTS assay to identify small molecule antagonists of the peroxisome proliferator-activated receptor delta (PPARd) signaling pathway - cell viability counter screen (AID 743213); further: nearly all actives have a fitted effect of over 50% in size
Procedure, shortened: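 HEK293H PPARd UAS-bla cells, 5 h pre-incubation, compound + L165041 300 nM final, 17 h 37 C; B/G FRET substrate 2 h RT; then CellTiter-Glo 30 min RT, luminescence.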

[13] = target: Bile acid receptor (Homo sapiens) (UniProt Q96RI1); test: qHTS assay to identify small molecule antagonists of the farnesoid-X-receptor (FXR) signaling pathway (AID 743217; active means well fitted inhibition curve with a large enough effect in the signal ratio in the repeat runs, not every such curve was filed as active; the % refers to the signal ratio)
Procedure, shortened: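 Antagonist mode against 50 uM (final) chenodeoxycholic acid stimulation in FXR-bla HEK 293T cells, 16 h at 37 °C. Inhibition detected as reduced beta-lactamase activity via LiveBLAzer B/G FRET fluorescence after 2 h at room temperature.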

[14] = qHTS assay to identify small molecule agonists of the farnesoid-X-receptor (FXR) signaling pathway - cell viability counter screen (AID 743218); further: nearly all actives have a fitted effect of over 45% in size
Procedure, shortened: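 Cytotoxicity counter-screen run in parallel, same wells: FXR-UAS-bla HEK 293T cells dosed 16 h at 37 C, viability read by CellTiter-Glo luminescence after 30 min at room temperature.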

[15] = qHTS assay to identify small molecule antagonists of the farnesoid-X-receptor (FXR) signaling pathway - cell viability counter screen (AID 743221; active means well fitted cell-killing curve with a large enough effect in the repeat runs, not every such curve was filed as active; further: nearly all actives have a fitted effect of over 50% in size)
Procedure, shortened: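 FXR-UAS-bla HEK 293T cells were treated with test compounds plus chenodeoxycholic acid (50 uM final) for 16 h at 37 C. Cell viability in the same wells was then read as CellTiter-Glo luminescence after 30 min at room temperature.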

[16] = target: Vitamin D3 receptor (Homo sapiens) (UniProt P11473); test: qHTS assay to identify small molecule agonists of the vitamin D receptor (VDR) signaling pathway (AID 743222; calls by dose curve)
Procedure, shortened: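 Quantitative HTS agonist-mode screen: compounds in DMSO were pin-transferred onto VDR-bla cells and incubated 16 h at 37C, 5% CO2. Reporter activity was detected with LiveBLAzer B/G FRET substrate after 2 h at room temperature.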

[17] = target: Peroxisome proliferator-activated receptor gamma (Homo sapiens) (UniProt P37231); test: qHTS assay to identify small molecule agonists of the peroxisome proliferator-activated receptor gamma (PPARg) signaling pathway (AID 743094; active means well fitted activation curve with a large enough effect in the signal ratio in the repeat runs, not every such curve was filed as active; the % refers to the signal ratio)
Procedure, shortened: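 Quantitative HTS agonist mode: stable HEK293H line with UAS-beta-lactamase reporter under PPARg control, 17 h compound exposure at 37C, fluorescence after 1 h FRET substrate loading at room temperature.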

[18] = target: Peroxisome proliferator-activated receptor delta (Homo sapiens) (UniProt Q03181); test: qHTS assay to identify small molecule antagonists of the peroxisome proliferator-activated receptor delta (PPARd) signaling pathway (AID 743215; active means well fitted inhibition curve with a large enough effect in the signal ratio in the repeat runs, not every such curve was filed as active; the % refers to the signal ratio;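 further: cells stimulated with agonist L165041 at 300 nM final during compound exposure; series mostly up to about 62 µM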)
Procedure, shortened: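 Inhibition of L165041-driven (300 nM final) PPARd signaling is scored in HEK293H UAS-bla cells. Exposure lasts 17 h at 37 C; beta-lactamase activity is then read by FRET substrate fluorescence after 2 h at room temperature.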

[19] = target: Vitamin D3 receptor (Homo sapiens) (UniProt P11473); test: qHTS assay to identify small molecule antagonists of the vitamin D receptor (VDR) signaling pathway (AID 743223; active means well fitted inhibition curve with a large enough effect in the signal ratio in the repeat runs, not every such curve was filed as active; the % refers to the signal ratio)
Procedure, shortened: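 VDR-bla cells were plated, incubated 4 h at 37C, then given compound and 1alpha,25-dihydroxyvitamin D3 (3 nM final). After 16 h at 37C, LiveBLAzer B/G FRET substrate was added for 2 h at room temperature and fluorescence read.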

[20] = target: Bile acid receptor (Homo sapiens) (UniProt Q96RI1); test: qHTS assay to identify small molecule agonists of the farnesoid-X-receptor (FXR) signaling pathway (AID 743220; active means well fitted activation curve with a large enough effect in the signal ratio in the repeat runs, not every such curve was filed as active; the % refers to the signal ratio)
Procedure, shortened: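 Beta-lactamase reporter under UAS control in GeneBLAzer FXR HEK 293T cells (5000/well) measured with LiveBLAzer FRET substrate after 2 h at room temperature. Compound exposure lasted 16 h at 37C.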
On the % scale 0 is the no-effect control and ±100 the full control effect.

Peroxisome proliferator-activated receptor gamma (Homo sapiens), sequence (P37231 whole entry, looked up): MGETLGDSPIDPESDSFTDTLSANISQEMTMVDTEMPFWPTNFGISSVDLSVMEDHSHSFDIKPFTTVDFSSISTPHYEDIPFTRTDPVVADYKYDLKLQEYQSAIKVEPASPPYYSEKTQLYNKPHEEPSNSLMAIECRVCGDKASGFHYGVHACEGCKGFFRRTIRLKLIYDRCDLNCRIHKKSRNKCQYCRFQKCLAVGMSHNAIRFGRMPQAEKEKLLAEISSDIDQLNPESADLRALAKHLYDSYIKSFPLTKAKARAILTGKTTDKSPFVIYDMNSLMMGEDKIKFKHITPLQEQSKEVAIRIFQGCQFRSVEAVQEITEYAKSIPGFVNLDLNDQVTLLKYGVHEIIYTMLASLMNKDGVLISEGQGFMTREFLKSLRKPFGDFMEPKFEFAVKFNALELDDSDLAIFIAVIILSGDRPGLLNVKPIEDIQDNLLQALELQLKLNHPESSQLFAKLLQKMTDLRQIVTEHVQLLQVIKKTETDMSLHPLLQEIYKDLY
Bile acid receptor (Homo sapiens), sequence (Q96RI1 whole entry, looked up): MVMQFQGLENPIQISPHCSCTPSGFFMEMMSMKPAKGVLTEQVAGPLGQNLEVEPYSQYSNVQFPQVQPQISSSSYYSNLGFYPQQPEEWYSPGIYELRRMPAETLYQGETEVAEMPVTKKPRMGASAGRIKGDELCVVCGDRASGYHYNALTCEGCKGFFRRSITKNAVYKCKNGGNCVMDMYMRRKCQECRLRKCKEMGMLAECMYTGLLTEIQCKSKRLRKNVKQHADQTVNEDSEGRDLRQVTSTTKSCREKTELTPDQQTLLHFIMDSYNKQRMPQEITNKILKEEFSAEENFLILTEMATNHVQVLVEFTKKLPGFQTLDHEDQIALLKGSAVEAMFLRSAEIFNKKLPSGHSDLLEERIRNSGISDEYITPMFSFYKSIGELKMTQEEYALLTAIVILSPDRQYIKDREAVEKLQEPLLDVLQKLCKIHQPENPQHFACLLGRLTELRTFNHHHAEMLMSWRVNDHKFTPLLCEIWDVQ
Peroxisome proliferator-activated receptor delta (Homo sapiens), sequence (Q03181 whole entry, looked up): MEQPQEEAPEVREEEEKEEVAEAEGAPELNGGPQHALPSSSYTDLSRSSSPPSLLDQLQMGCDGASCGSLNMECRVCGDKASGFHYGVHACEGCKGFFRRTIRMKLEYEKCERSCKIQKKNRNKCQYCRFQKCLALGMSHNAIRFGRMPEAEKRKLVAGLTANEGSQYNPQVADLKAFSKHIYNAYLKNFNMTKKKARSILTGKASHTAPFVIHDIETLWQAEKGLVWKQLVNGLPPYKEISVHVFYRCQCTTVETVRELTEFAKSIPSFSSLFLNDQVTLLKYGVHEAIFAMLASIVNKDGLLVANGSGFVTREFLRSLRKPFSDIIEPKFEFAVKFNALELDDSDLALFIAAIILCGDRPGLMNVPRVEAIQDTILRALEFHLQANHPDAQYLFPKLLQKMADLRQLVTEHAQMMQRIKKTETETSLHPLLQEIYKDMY
Aryl hydrocarbon receptor (Homo sapiens), sequence (P35869 whole entry, looked up): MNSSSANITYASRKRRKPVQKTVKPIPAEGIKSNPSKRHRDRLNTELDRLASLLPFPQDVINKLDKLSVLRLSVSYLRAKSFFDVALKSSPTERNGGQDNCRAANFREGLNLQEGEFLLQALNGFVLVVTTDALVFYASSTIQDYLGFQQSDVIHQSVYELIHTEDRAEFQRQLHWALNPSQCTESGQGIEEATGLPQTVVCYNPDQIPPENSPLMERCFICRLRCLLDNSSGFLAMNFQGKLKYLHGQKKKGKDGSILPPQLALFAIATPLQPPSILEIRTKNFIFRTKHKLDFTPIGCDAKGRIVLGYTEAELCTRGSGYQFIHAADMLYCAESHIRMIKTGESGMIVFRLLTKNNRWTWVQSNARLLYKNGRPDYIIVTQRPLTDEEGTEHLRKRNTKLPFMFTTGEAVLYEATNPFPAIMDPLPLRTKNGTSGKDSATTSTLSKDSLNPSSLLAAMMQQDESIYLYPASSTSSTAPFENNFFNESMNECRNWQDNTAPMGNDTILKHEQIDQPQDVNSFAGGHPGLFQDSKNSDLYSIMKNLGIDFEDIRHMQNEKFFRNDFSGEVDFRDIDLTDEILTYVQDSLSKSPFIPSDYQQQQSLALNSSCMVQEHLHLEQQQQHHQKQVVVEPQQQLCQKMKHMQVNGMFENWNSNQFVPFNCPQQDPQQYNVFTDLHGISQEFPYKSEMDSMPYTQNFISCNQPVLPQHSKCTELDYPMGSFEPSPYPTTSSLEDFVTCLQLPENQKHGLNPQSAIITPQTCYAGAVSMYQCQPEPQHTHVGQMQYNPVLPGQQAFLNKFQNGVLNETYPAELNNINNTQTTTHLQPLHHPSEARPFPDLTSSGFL
Vitamin D3 receptor (Homo sapiens), sequence (P11473 whole entry, looked up): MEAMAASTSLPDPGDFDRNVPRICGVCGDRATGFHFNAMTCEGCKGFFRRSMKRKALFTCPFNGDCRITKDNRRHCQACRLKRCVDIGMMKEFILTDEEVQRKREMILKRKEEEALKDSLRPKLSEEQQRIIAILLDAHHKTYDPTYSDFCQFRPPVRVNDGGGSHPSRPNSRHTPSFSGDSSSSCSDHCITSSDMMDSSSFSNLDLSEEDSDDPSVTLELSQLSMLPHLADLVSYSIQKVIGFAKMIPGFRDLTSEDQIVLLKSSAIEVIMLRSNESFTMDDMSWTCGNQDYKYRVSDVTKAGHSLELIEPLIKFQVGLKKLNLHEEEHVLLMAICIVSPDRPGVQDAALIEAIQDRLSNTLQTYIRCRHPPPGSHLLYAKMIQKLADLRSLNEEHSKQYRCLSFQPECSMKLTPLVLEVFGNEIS

CCCCCCCCCCCC(C)=O
inactive: outcome [1] | Potency [2] | outcome [3] | outcome [4] | outcome [5] | Potency [6] | outcome [7] | Potency [8] | outcome [9] | outcome [10] | outcome [11] | outcome [12] | outcome [13] | outcome [14] | outcome [15] | outcome [16]

C=CCCCCCCCCOC(C)=O
inactive: outcome [1] | Potency [2] | outcome [3] | outcome [17] | outcome [5] | Potency [6] | outcome [7] | Potency [8] | outcome [9] | outcome [10] | outcome [13] | outcome [14] | outcome [15]

C/C=C(\C)C(=O)OC/C=C(\C)CCC=C(C)C
inactive: outcome [1] | Potency [2] | outcome [3] | outcome [4] | outcome [5] | Potency [6] | outcome [7] | Potency [8] | outcome [10] | outcome [11] | outcome [18] | outcome [14] | outcome [16] | outcome [19]

NS(=O)(=O)c1cc2c(cc1C(F)(F)F)NCNS2(=O)=O
inactive: outcome [1] | Potency [2] | outcome [3] | outcome [17] | outcome [5] | outcome [7] | Potency [8] | outcome [9] | outcome [11] | outcome [12] | outcome [18] | outcome [16] | outcome [19]

O=P(O)(O)C(O)(Cc1cccnc1)P(=O)(O)O
inactive: outcome [1] | Potency [2] | outcome [3] | outcome [17] | outcome [5] | Potency [6] | outcome [7] | Potency [8] | outcome [9] | outcome [12] | outcome [18] | outcome [13] | outcome [14] | outcome [20] | outcome [15] | outcome [16] | outcome [19]

Cc1ccccc1OCC(=O)O
inactive: outcome [1] | Potency [2] | outcome [3] | outcome [17] | outcome [5] | Potency [6] | outcome [7] | Potency [8] | outcome [9] | outcome [11] | outcome [12] | outcome [18] | outcome [13] | outcome [14] | outcome [20] | outcome [15] | outcome [16]

CN(C)CCCN(C)C
inactive: activity change, negative = cytotoxicity [1] 2.06% [at 8.47 µM] | activation [2] -0.58% [at 8.47 µM] | viability change, negative = cytotoxic [3] -2.64% [at 8.47 µM] | ratio activity, negative = inhibition [4] 4.44% [at 5.95 µM] | activity change, negative = cytotoxicity [5] -7.23% [at 5.95 µM] | activation [6] -1.85% [at 8.36 µM] | viability change, negative = cytotoxic [7] 5.88% [at 8.36 µM] | activation [9] -0.827% [at 5.95 µM] | activity change, negative = cytotoxicity [10] -3.03% [at 5.95 µM] | activation [11] -1.31% [at 5.95 µM] | viability change, negative = cytotoxic [12] 1.43% [at 6.26 µM] | ratio activity, negative = inhibition [18] 5.28% [at 6.26 µM] | viability change, negative = cytotoxic [14] 2.3% [at 5.95 µM] | activity change, negative = cytotoxicity [15] 0.644% [at 5.95 µM] | activation [16] -2.68% [at 6.01 µM] | activity change, negative = inhibition [19] -1.32% [at 6.95 µM]

O=C1c2ccccc2C(=O)N1CO
inactive: outcome [1] | Potency [2] | outcome [17] | outcome [4] | outcome [5] | Potency [6] | outcome [7] | Potency [8] | outcome [9] | outcome [10] | outcome [11] | outcome [18] | outcome [14] | outcome [15]

CCCCCCCCCCCCCCCCN(C)C
inactive: activity change, negative = cytotoxicity [1] 0.21% [at 8.47 µM] | activation [2] -0.709% [at 8.47 µM] | viability change, negative = cytotoxic [3] -0.517% [at 8.47 µM] | activity change, negative = cytotoxicity [5] 2.19% [at 5.95 µM] | activation [6] 0.808% [at 8.36 µM] | viability change, negative = cytotoxic [7] 8.57% [at 8.36 µM] | activity change, negative = cytotoxicity [8] -2.6% [at 5.95 µM] | activation [9] -0.814% [at 5.95 µM] | activity change, negative = cytotoxicity [10] 1.19% [at 5.95 µM] | viability change, negative = cytotoxic [12] 1.6% [at 6.26 µM] | ratio activity, negative = inhibition [18] -0.339% [at 6.26 µM] | activity change, negative = inhibition [13] -5.41% [at 5.95 µM] | viability change, negative = cytotoxic [14] 0.68% [at 5.95 µM] | activity change, negative = cytotoxicity [15] -0.818% [at 5.95 µM]

CCCCN=C(N)N=C(N)N
inactive: outcome [1] | Potency [2] | outcome [17] | outcome [4] | outcome [5] | outcome [7] | Potency [8] | outcome [9] | outcome [12] | outcome [18] | outcome [15]

CC12CCCC=C1C(=O)OC2=O (stereo unspecified)
inactive: outcome [1] | Potency [2] | outcome [17] | outcome [4] | outcome [5] | outcome [7] | Potency [8] | outcome [9] | outcome [10] | outcome [11] | outcome [18] | outcome [14] | outcome [15] | outcome [16] | outcome [19]

CC(C)(Sc1cc(C(C)(C)C)c(O)c(C(C)(C)C)c1)Sc1cc(C(C)(C)C)c(O)c(C(C)(C)C)c1
inactive: outcome [1] | Potency [2] | outcome [17] | outcome [4] | outcome [5] | Potency [6] | outcome [7] | Potency [8] | outcome [9] | outcome [10] | outcome [11] | outcome [12] | outcome [18] | outcome [14] | outcome [15] | outcome [16] | outcome [19]

CC(=O)OC1CCC(C(C)(C)C)CC1 (stereo unspecified)
inactive: outcome [1] | Potency [2] | outcome [3] | outcome [5] | Potency [6] | outcome [7] | Potency [8] | outcome [9] | outcome [11] | outcome [12] | outcome [18] | outcome [14] | outcome [15] | outcome [16]
